# Experimental data: PubChem BioAssay (EPA / NIEHS)
# Results filed as inconclusive are left out. Active and inactive are the calls of the source. Rule for the calls, unless noted: active = hit-call score of the fitted dose curve at least 0.9, where 1 is the maximum; inconclusive = response in the unintended direction; inactive = score below 0.9.
# What was measured:
# [1] = Tanguay_ZF_120hpf_TRUN_legacy: (Legacy) Oregon State University Tanguay Lab 120 Hour Post-fertilization zebrafish Assay for Truncated Body (AID 2283655)
# Procedure, shortened: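 Dechorionated Tropical 5D wild-type embryos placed singly from 6 hpf and statically exposed to 120 hpf at 28C, final DMSO 0.64%. Truncated body scored as present/absent by brightfield; not scored in dead embryos.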
# [2] = system: Thyroperoxidase (TPO), gene 54314; experiment: CCTE_Simmons_AUR_rTPO: CCTE's Amplex UltraRed Assay for Thyroperoxidase (TPO) Inhibition, Simmons Lab (AID 2283662);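 note: potency for loss of signal meaning inhibition of peroxidase activity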
# Procedure, shortened: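 Cell-free peroxidase activity assay using rat thyroid gland microsomes with excess H2O2 (300 uM) and 25 uM Amplex UltraRed. Compounds tested from 5 nM to 87.5 uM; fluorescence measured after 30 min at 37C, analysed relative to DMSO baseline.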
# [3] = CCTE_Simmons_CellTiterGLO_HEK293T: Viability Assessment in CCTE's Assays for Thyroperoxidase (TPO) Inhibition, Simmons Lab (AID 2283665);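 for AC50: cells exposed to compound for 24 h before readout; actives reduce ATP signal below DMSO vehicle meaning cytotoxicity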
# Procedure, shortened: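 Luciferase-coupled ATP content after 24 h exposure gives viability; 8-point series from 5 nM to 87.5 uM final in 0.5% DMSO. Human HEK293T cells, 1% FBS medium, three biological replicates, dichlone positive control.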
# [4] = Tanguay_ZF_120hpf_TR_legacy: (Legacy) Oregon State University Tanguay Lab 120 Hour Post-fertilization zebrafish Assay for Touch Response (AID 2283667)
# Procedure, shortened: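 Binary touch-response endpoint in larvae at 120 hpf after static waterborne exposure from embryo stage (28°C, 0.64% DMSO vehicle, 5 uM trimethyltin chloride as positive control); embryos dead at 24 or 120 hpf excluded; fitted as gain versus DMSO.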
# [5] = CCTE_Padilla_ZF_144hpf_TERATOSCORE: (Legacy) CCTE's 144 Hour Post-fertilization zebrafish Assay Teratoscore, Padilla Lab (AID 2283679; active = hit-call score of the fitted dose curve at least 0.9, where 1 is the maximum; inactive = score below 0.9;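 for AC50: zebrafish embryos with chorions exposed by immersion from 6-8 hpf to 5 dpf with daily renewal; teratogenicity score from eye scoring of death hatching and malformations at 144 hpf; higher score means more developmental defects relative to DMSO baseline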)
# Procedure, shortened: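 Larvae scored by eye at 144 hpf for death, hatching and malformations after a day in clean Hanks'. Before that, daily-renewed exposure at 80 uM (0.4% DMSO, 26C) from roughly 6-8 hpf through 5 dpf, 4 embryos per chemical.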
# [6] = Tanguay_ZF_120hpf_NC_legacy: (Legacy) Oregon State University Tanguay Lab 120 Hour Post-fertilization zebrafish Assay for Notochord and Tail Malformation (AID 2283656)
# Procedure, shortened: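 Binary scoring of notochord distortion by brightfield microscopy; embryos dying were not scored. Wild-type Tropical 5D embryos, chorion removed, exposed singly and statically from 6 to 120 hpf, 28C, sealed, 0.64% DMSO.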
# [7] = read-out: solute carrier (SLC10A1), SLC10A1 (gene 6554); experiment: LTEA_HepaRG_SLC10A1: Life Technologies and Expression Analysis (LTEA) Assay for solute carrier (SLC10A1) using HepaRG (AID 2283657; active = hit-call score of the fitted dose curve at least 0.9, where 1 is the maximum; inactive = score below 0.9); details: mRNA level, 48 h; actives raise or lower the signal
# Procedure, shortened: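 SLC10A1 transcript measured by TaqMan qRT-PCR, housekeeping-normalised, after 48 h chemical treatment of human HepaRG cells. Eight concentrations (half-log, max 100 uM, 0.5% DMSO vehicle) in duplicate; fitted bidirectionally against DMSO baseline.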
# [8] = read-out: matrix metalloproteinase-1 (MMP1), MMP1 (gene 4312); experiment: LTEA_HepaRG_MMP1: Life Technologies and Expression Analysis (LTEA) Assay for matrix metalloproteinase-1 (MMP1) using HepaRG (AID 2283658; active = hit-call score of the fitted dose curve at least 0.9, where 1 is the maximum; inactive = score below 0.9); details: mRNA level, 48 h; actives raise or lower the signal
# Procedure, shortened: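 Differentiated human HepaRG cells, 48 h post-plating in serum-free induction medium, were exposed 48 h to eight half-log concentrations topping at 100 uM in 0.5% DMSO, duplicate. MMP1 mRNA measured by Fluidigm TaqMan qRT-PCR, normalized to ACTB, GAPDH, POLR2A; bidirectional fits versus DMSO.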
# [9] = read-out: Cytochrome P450 (CYP24A1_1), CYP24A1 (gene 1591); experiment: LTEA_HepaRG_CYP24A1_1: Life Technologies and Expression Analysis (LTEA) Assay for Cytochrome P450 (CYP24A1_1) using HepaRG (AID 2283671; active = hit-call score of the fitted dose curve at least 0.9, where 1 is the maximum; inactive = score below 0.9); details: mRNA level, 48 h; actives raise or lower the signal
# Procedure, shortened: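 Differentiated human HepaRG cells were exposed in duplicate for 48 h in serum-free induction medium to eight concentrations (top 100 uM, half-log steps, 0.5% DMSO). CYP24A1 mRNA was quantified by TaqMan qRT-PCR, normalized to ACTB, GAPDH and POLR2A, and fitted bidirectionally versus DMSO.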
# [10] = STM_H9_CystineISnorm_perc: Stemina devTOX quickPredict H9 human embryonic stem cell (hESC)-based Assay for Cystine (CYSS) Metabolite Biomarker, Normalized (AID 2283713; active = hit-call score of the fitted dose curve at least 0.9, where 1 is the maximum; inactive = score below 0.9)
# Procedure, shortened: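 Cystine in spent media from the last 24 h of a 72 h H9 hESC exposure (daily re-dosing), measured by UPLC-HRMS. Values normalized to isotopic internal standard, then to 0.1% DMSO; viability via CellTiter-Fluor.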
structure (smiles),measurement,setting,value
CC(C)(C)c1ccc(O)c(C(C)(C)C)c1,outcome,[1],inactive
same,AC50,[2],13.6 µM (active)
same,AC50,[3],6.68 µM (active)
same,outcome,[4],inactive
same,AC50,[5],7.38 µM (active)
CCCCCCCC(=O)O,outcome,[1],inactive
same,outcome,[6],inactive
same,outcome,[4],inactive
ClC1=C(Cl)C(Cl)(Cl)C(Cl)=C1Cl,outcome,[1],inactive
same,outcome,[7],inactive
same,outcome,[8],inactive
same,outcome,[9],inactive
same,AC50,[5],4.87 µM (active)
CC(O)CO (stereo not given),outcome,[1],inactive
same,outcome,[7],inactive
same,outcome,[8],inactive
same,outcome,[4],inactive
same,outcome,[9],inactive
same,AC50,[10],675000 µM (active)
NC(=O)N(O)[C@@H]1C=C[C@H](Oc2cccc(Oc3ccc(F)cc3)c2)C1,outcome,[1],inactive
same,outcome,[6],inactive
same,AC50,[2],6.75 µM (active)
same,AC50,[3],33.1 µM (active)
same,outcome,[4],inactive
same,AC50,[5],14.9 µM (active)
CCCCCCCCCCCCc1ccccc1S(=O)(=O)O,outcome,[1],inactive
same,outcome,[6],inactive
same,AC50,[2],37.3 µM (active)
same,AC50,[3],33.9 µM (active)
same,outcome,[4],inactive
same,AC50,[5],3.26 µM (active)
same,outcome,[10],inactive
O=C(O)Cc1cc(I)c(Oc2cc(I)c(O)c(I)c2)c(I)c1,outcome,[1],inactive
same,outcome,[6],inactive
same,outcome,[4],inactive
same,AC50,[5],0.0352 µM (active)
same,outcome,[10],inactive
COc1ccc([N+](=O)[O-])cc1N,outcome,[1],inactive
same,AC50,[2],3.52 µM (active)
same,outcome,[3],inactive
same,outcome,[4],inactive
same,outcome,[10],inactive
CCOC(=O)CC(O)(CC(=O)OCC)C(=O)OCC,outcome,[1],inactive
same,outcome,[4],inactive
C=C(C)C(=O)OCCC(F)(F)C(F)(F)C(F)(F)C(F)(F)C(F)(F)C(F)(F)F,outcome,[1],inactive
same,outcome,[7],inactive
same,outcome,[8],inactive
same,outcome,[4],inactive
same,outcome,[9],inactive
same,outcome,[5],inactive
c1ccc2cc3c(ccc4ccccc43)cc2c1,outcome,[1],inactive
same,AC50,[2],22.6 µM (active)
same,AC50,[3],43.8 µM (active)
same,outcome,[4],inactive
same,AC50,[5],20.4 µM (active)
